An excerpt weighted towards active compounds, which were near 4.5% of everything screened.
hgDAF12 agonist = agonists of H. glycines DAF-12 nuclear receptor; activation, % at 6.8 µM; 1.8% of 370,000 active; HEK293 GAL4-hgDAF12 UAS-luciferase reporter, agonist luminescence; normalized to butyrate control;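 active = activation above a cutoff set at the mean of all screened compounds plus 3 SD, cut at about 10% in these data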;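 note: 0% = DMSO wells and 100% = sodium butyrate wells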
DAX1 inh-1 = blocks DAX1 repression of SF-1 activated StAR promoter; HEK293T StAR-luciferase reporter, SF-1/DAX-1 repression relief; inhibition, % at 6.8 µM; 1.1% of 370,000 active;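 active = inhibition above the mean over all tested compounds plus 3 SD, cut at about 3.6% in these data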;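 note: 0% = DAX-1 cells with DMSO and 100% = cells lacking DAX-1 with DMSO; higher inhibition means more luminescence from relief of DAX-1 repression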
FXN GAA850 act = activators of GAA850 frataxin (FXN) promoter; HEK293 lucGAA850 FXN promoter luciferase reporter, 24 h; percent of 10 µM SAHA response; activation, % at 6 µM; 0.56% of 360,000 active; AID 540364;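 active = activation above the average of all compounds screened plus 3 SD, cutoff fixed separately per campaign, cut at about 7.5% in these data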;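 note: 0% = DMSO wells and 100% = 10 µM SAHA wells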
hcDAF12 agonist = activates DAF-12 receptor from parasite H. contortus; activation, % at 6.8 µM; 1.4% of 370,000 active; HEK293 hcDAF-12 lit1-tk-luc reporter, luminescence; 0% DMSO, 100% Δ7-dafachronic acid; AID 652067;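 active = activation above the mean of all tested compounds plus 3 SD, cut at about 5.5% in these data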;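 note: 100% = response to 3 µM Δ7-dafachronic acid high control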
ssDAF-12 act = activators of S. stercoralis DAF-12 nuclear receptor; HEK293 ssDAF-12/GRIP1 lit1-tk-luc reporter, luminescence; % of 3 µM dafachronic acid response; activation, % at 6.8 µM; 1% of 370,000 active;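 active = activation above the mean over all tested compounds plus 3 SD, cut at about 0.9% in these data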;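 note: 0% = DMSO-only wells and 100% = 3 µM delta7-dafachronic acid wells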
DAX1 inh-2 = inhibits human nuclear receptor DAX1 | P51843 | HEK293 Gal4-DAX1 luciferase reporter, luminescence | inhibition, % at 6.75 µM | 0.99% of 340,000 active | AID 504766;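 active = inhibition above the mean over all tested compounds plus 3 SD, cut at about 4.2% in these data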;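 note: 0% = DAX1-transfected cells with DMSO and 100% = empty-vector control cells with DMSO; inhibition shows as a rise in luminescence from relieved DAX1 repression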
Target sequence (P51843 207-470 limits assumed): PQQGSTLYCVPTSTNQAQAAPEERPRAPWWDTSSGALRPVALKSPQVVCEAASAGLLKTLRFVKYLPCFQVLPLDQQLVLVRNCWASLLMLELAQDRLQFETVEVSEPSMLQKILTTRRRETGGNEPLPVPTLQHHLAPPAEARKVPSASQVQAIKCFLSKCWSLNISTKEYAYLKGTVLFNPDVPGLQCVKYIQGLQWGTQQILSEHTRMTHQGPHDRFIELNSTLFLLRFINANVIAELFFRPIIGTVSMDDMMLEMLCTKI
* hit, by the source's call; . = not tested or not shown.

SMILES | hgDAF12 agonist | DAX1 inh-1 | FXN GAA850 act | hcDAF12 agonist | ssDAF-12 act | DAX1 inh-2
[O-]c1n[n+](-c2ccc(Cl)cc2Cl)cc2ccccc12 | -1 | 0 | 1 | -1 | -1 | 4.4*
COC(=O)[C@@]12CCCCC3=C1N(CCC3)C(=O)[C@H]2CC(=O)N1CCCCC1 | 3 | 0 | . | 1 | -1 | .
COc1ccccc1/C=N\NC(=O)c1cccc(S(=O)(=O)N(C)C)c1 | 0 | 0 | . | -1 | -2 | .
CCN(CC1CCCO1)C(=O)c1cc(COc2cc(C)c(Cl)c(C)c2)on1 (stereo unspecified) | 7 | 0 | 4 | 5 | 1.5* | 1
CCOC(=O)C1=C(COC(=O)c2cccc(N(C)C)c2)NC(=O)NC1C (stereo unspecified) | 5 | 4.2* | 8 | 1 | 0 | 0
COc1ccc(N=c2cc(-c3ccc(OC)cc3)oc3ccccc23)cc1 | 8 | 0 | 4 | 0 | 1.0* | 2
O=C(NNC(=O)c1cccs1)c1cccc(F)c1 | -2 | 1 | 3 | 2 | 1.3* | -1
Nc1ccc(C(=O)c2cccs2)cn1 | 3 | 0 | 1 | 5.8* | 0 | 1
O=C(c1cc2c(s1)-c1ccccc1OC2)N1CCN(c2ccccn2)CC1 | 1 | 0 | 0 | 0 | -1 | 5.4*
CCOc1cc(C(=O)O/N=C(\N)c2ccccn2)cc(OCC)c1OCC | 3 | 0 | -1 | -1 | -1 | 0
CCNc1ccc(C(=O)OCC(=O)NCCN2C(=O)CSC2=O)cc1[N+](=O)[O-] | 2 | 1 | -1 | 0 | -2 | 1
CC(C)[C@H](NC(=O)c1ccc(Cl)cc1Cl)C(=O)N1CCC[C@H]1C(=O)NCCc1ccccc1Cl | 2 | 0 | . | 0 | -1 | .
COC(=O)[C@@]12C[C@@H](CC(=O)N3CCSCC3)C(=O)N(Cc3cccc4ccccc34)C1=CCC(C)(C)C2 | 0 | 0 | . | -1 | -1 | .
Cc1cccn2cc(-c3ccccc3)nc12 | 13* | 3 | 3 | 5 | 1.1* | 3
O=C1CN(c2ccccc2)C(=S)N1C(=O)c1ccc(Br)cc1 | 14* | 2 | 5 | 4 | 1 | 7.7*
CCOC(=O)N1CCN(C(=O)C[C@H]2C[C@@]3(C(=O)OC)C(=C[C@H](COCc4ccccc4)O[C@@H]3C)N(Cc3cccc4ccccc34)C2=O)CC1 | 1 | -1 | . | -3 | -2 | .
Cc1ccc(C(=O)C2CCN(CC(=O)NCc3cccs3)CC2)cc1 | -4 | -1 | . | -3 | -1 | .
CCOC(=O)CN1C(=O)/C(=C2\SC(=S)N(NC(=O)c3cccnc3)C2=O)c2ccccc21 | 4 | -1 | 1 | 0 | 0 | 0
CCOC(=O)[C@@]12CCCC3=C1N(CCC3)C(=O)[C@H]2CC(=O)NCc1cccc2ccccc12 | 0 | 1 | . | -1 | -2 | .
C=C1C(=O)O[C@H]2[C@H]1[C@@H](O)CC(=C)[C@@H]1CC(=O)[C@@H](C)[C@H]21 | . | . | 9.3* | . | . | -1
Cc1ccc(-c2cc(C(=O)N/N=C/c3ccco3)n[nH]2)s1 | 4 | 0 | 3 | 0 | -1 | 0
CCOC(OCC)c1nc(N)[nH]c(=O)c1CCCCc1ccccc1 | 0 | 0 | -1 | -2 | -2 | -1
Fc1ccc(-c2nnc(-c3ccc(F)cc3)o2)cc1 | 0 | 0 | 4 | 2 | -1 | 2
Cc1nc(SCC(=O)NC(=O)NCCC(C)C)c2c(-c3cccs3)csc2n1 | -2 | 0 | 2 | -2 | 2.1* | 0
CC(=O)c1cc(-c2ccc([N+](=O)[O-])cc2)c(=O)n2c1CCC2 | -2 | -1 | . | -1 | -1 | .
SMILES | hgDAF12 agonist | DAX1 inh-1 | FXN GAA850 act | hcDAF12 agonist | ssDAF-12 act | DAX1 inh-2
O=C(N/N=C\c1cc2c(cc1Cl)OCO2)c1cccs1 | 13* | 3 | 2 | 4 | 0 | 0
Cc1cc(NC(=O)CSc2nc(N)c(NC(=O)c3ccccc3)c(=O)[nH]2)no1 | 3 | 1 | 2 | 2 | -2 | -1
COc1ccccc1-c1ccc(Nc2cccc(C(C)=O)c2)nn1 | 4 | 0 | 4 | 1 | -2 | 1
O=C(NC1CCCCC1)c1ccc([N+](=O)[O-])o1 | . | . | 2 | . | . | -2
CCC(=O)N1CCC1(C)C(=O)Nc1ccc(OC)c(OC)c1 (stereo unspecified) | 2 | -1 | 1 | 2 | -1 | .
O=C1NC[C@@H](CCCCN2C[C@H](Cc3ccc(O)cc3)N(CC3CCCCC3)C(=O)C2=O)N(CCC2CCCCC2)C1=O | -1 | 2 | . | -1 | 0 | .
Cc1ccc(-n2c(N)c(-c3nc4ccccc4n3C)sc2=S)cc1 | 1 | 0 | 2 | 4 | 0 | 1
COCc1cn(-c2cccc(-c3noc4c3C(=O)N(CC(=O)N3CCOCC3)CC4)c2)nn1 | 4 | 1 | . | -1 | 0 | .
CCOc1ccc(OCc2cccc(C(=O)N3CCCC3)c2)cc1 | 10 | 4.2* | 5 | 3 | -1 | -3
O=C1CC(c2ccc3c(c2)OCCO3)Oc2ccc([N+](=O)[O-])cc21 (stereo unspecified) | -5 | 0 | -9 | -3 | -2 | 4.7*
C=C(C)c1cccc(C(C)(C)NC(=O)Nc2nncs2)c1 | -2 | 0 | 1 | -2 | -1 | 4.8*
COc1cc(C(=O)Nc2ccc3ccccc3c2)cc(OC)c1OC | 5 | -1 | . | 1 | -1 | .
Cc1ccc(N(CCC#N)C(=O)CSc2nc3ccccc3c(=O)[nH]2)cc1 | 2 | 3.7* | 0 | -1 | -1 | 0
C[C@@H]1CN([C@H](C)CO)C(=O)c2c(c3ccccc3n2C)-c2ccccc2CO[C@H]1CN(C)C(=O)c1cc(Cl)cc(Cl)c1 | -2 | 0 | 1 | 0 | 0 | 4.3*
CCCCCOC(=O)c1[nH]c2c(c1C)C(=O)C(C(=O)OC)C(C)C2 (stereo unspecified) | 6 | -1 | 6 | -3 | -1 | -1
COC(=O)C1CN(Cc2ccc(OC)cc2)CCS(=O)(=O)N1Cc1ccc(F)cc1 (stereo unspecified) | -1 | 0 | . | 0 | -2 | .
CC(C)(C)N1Cc2nnn(Cc3ccccc3)c2-c2cc(N3CCCCC3)ccc2S1(=O)=O | 1 | -2 | . | -3 | 0 | .
COc1ccc(-n2nc3ccccc3n2)cc1 | 4 | 0 | 4 | 2 | 0 | 1
CC[C@H]1CCCCc2ccccc2[C@@H](C(=O)C[C@@H](O)CC(C)=O)OC1=O | 1 | 4.0* | 0 | -1 | -1 | 0
CS(=O)(=O)Nc1ccc(C(=O)Nc2ccc3ccccc3c2)cc1 | 11* | 2 | 3 | 4 | 1.3* | 2
CCCc1cc(=O)n2[nH]c(-c3ccc(Br)cc3)cc2n1 | 6 | 2 | 3 | 5.6* | 1.1* | 1

High-throughput results deposited in PubChem BioAssay by The Scripps Research Institute Molecular Screening Center.
